Experimental data reported in PubChem BioAssay (NCATS).
Results filed as inconclusive are left out. The source made the active and inactive calls. Unless noted, the call rests on the fitted dose curve; in most records, active means well fitted curve in the direction sought with a large enough effect; inconclusive means small, poorly fitted or top-dose-only effect, or another doubt; inactive means no such curve, though single readings can be large; an effect the other way counts as inactive or inconclusive.

Legend:
[1] = molecular target: Lysosomal acid glucosylceramidase (Homo sapiens) (UniProt P04062); assay: Glucocerebrosidase-p2 (AID 348; in the data active means potency below about 10 µM; further: potency means the concentration at half of the fitted maximal effect); conditions: purified GBA, blue fluorogenic substrate, 40 min
Summary of the method: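 Normal human glucocerebrosidase (0.2 nM) with blue fluorogenic substrate (80 uM final) in citrate/phosphate pH 5.9 with 10mM sodium taurocholate, 0.01% tween-20; 40 min RT, NaOH/glycine stop; fluorescence Ex 365/Em 440; AC50 from a titration from 0.6 nM upwards.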

[2] = AP1 Signaling Pathway (AID 357; active means well fitted curve in either direction with a large enough effect, not every such curve was filed as active;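 further: ME-180 reporter cells stimulated with EGF at its EC50 level; on the % scale 0 is the no-effect control and ±100 the full control effect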); conditions: ME-180 AP-1-bla reporter, EGF-induced, beta-lactamase ratio, 5 h; at 7.69 µM (top of the series) unless noted
Summary of the method: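 First, ME-180 AP-1-bla cells were cultured overnight at 37 °C in low-serum Opti-MEM. Next, titrated compounds with EC50 EGF were incubated 5 hours. Finally, CCF4 was added for 2.5 hours and the 460/530 nm ratio recorded.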

[3] = molecular target: Cytochrome P450 1A2 (Homo sapiens) (UniProt P05177); assay: p450-cyp1a2 (AID 410; calls by dose curve; further: potency means the concentration at half of the fitted maximal effect;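 on activity change, negative = inhibition: -100% = full effect of reference inhibitor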); conditions: recombinant CYP1A2, luciferin-ME demethylation, luminescence; series mostly up to 57 µM
Summary of the method: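 Luminescent demethylation readout: Luciferin-ME (100uM, equal to Km) turned over by 20nM CYP1A2 for 60 min at room temperature after NADPH regeneration addition, following 10 min compound preincubation. Normalization used 57 uM furafylline as full inhibition.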

[4] = NFAT Signaling Pathway (AID 444; active means well fitted curve in either direction with a large enough effect, not every such curve was filed as active;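 further: carbachol stimulus at about its EC50 of 1 µM final; on the % scale 0 is the no-effect control and ±100 the full control effect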); conditions: Jurkat NFAT-bla M1, carbachol, beta-lactamase ratio, 5 h; at 7.69 µM (top of the series) unless noted
Summary of the method: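 Jurkat cells with NFAT-driven β-lactamase reporter and co-expressed M1 receptor, stimulated with carbachol (final 1 uM, ~EC50), compound titration, 5 h at 37 °C. CCF4 loaded 1 h at RT; 460/530 nm ratio gave %activity and AC50.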

[5] = Stat Signaling Pathway (AID 446; active means well fitted curve in either direction with a large enough effect, not every such curve was filed as active;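 further: ME-180 cervical cancer cells given 40 pM IL-6 alongside compound; SIE-controlled beta-lactamase reporter measured as 460/530 nm FRET emission ratio; on the % scale 0 is the no-effect control and ±100 the full control effect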); conditions: ME-180 (cervical carcinoma) SIE beta-lactamase reporter, IL-6 stimulated, 5 h; at 7.69 µM (top of the series) unless noted
Summary of the method: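 Overnight-plated ME-180 cells bearing a STAT Inducible Element beta-lactamase reporter; 5 h co-exposure to compound and 40 pM IL-6; values normalized to 300 pM IL-6 and 125 nM JAK inhibitor controls.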

[6] = molecular target: Glucocorticoid receptor (Homo sapiens) (UniProt P04150); assay: GR-GFP Redistribution (AID 450;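 active means compounds whose dose series gives a full or clear partial fitted curve of increased nuclear translocation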; further: potency means the concentration at half of the fitted maximal effect); conditions: U2OS GR-GFP nuclear translocation, laser cytometry, 2 h
[7] = molecular target: Glucocorticoid receptor (Homo sapiens) (UniProt P04150); assay: GR-EFC Redistribution (AID 451; calls by dose curve; further: potency means the concentration at half of the fitted maximal effect); conditions: CHO-K1 GR-EFC translocation, beta-gal luminescence, 2 h
Summary of the method: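 CHO-K1 cells expressing nuclear EA and GR-ED fragments of b-gal; compounds titrated up to 46 uM final, 2 h at 37 C. GR nuclear translocation read as complemented b-gal luminescence after 1 h RT detection.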

[8] = molecular target: Mitogen-activated protein kinase 10 (Mus musculus) (UniProt Q61831); assay: JNK3 AlphaScreen Assay (AID 530; active means well fitted curve in either direction with a large enough effect, not every such curve was filed as active;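 further: kinase came from lysate of stimulated human HepG2 cells; signal reports phosphorylation of biotinylated GST-cJun 1-79 at Ser73 with 10 µM ATP; on the % scale 0 is the no-effect control and ±100 the full control effect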); conditions: JNK3 lysate, c-Jun phosphorylation; series mostly up to 57.1 µM
Summary of the method: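 Activity was read by AlphaScreen after JNK3-containing HepG2 lysate (cytokine pre-activated) phosphorylated biotinylated GST-cJun with 10 uM ATP at room temperature. Phospho-Ser73 cJun antibody with Protein-A acceptor beads provided detection.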

[9] = molecular target: 3',5'-cyclic-AMP phosphodiesterase 4B (Homo sapiens) (UniProt Q07343); assay: qHTS Assay for Inhibitors of PDE-IV (AID 607; active means well fitted activation curve with a large enough effect in the main read-out, with a control signal flat, not every such curve was filed as active; further: % of control where 0% means no effect); conditions: HEK293 ACTOne CNG channel cells, membrane potential fluorescence; series mostly up to 22.9 µM
Summary of the method: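 Live HEK293 cells with a modified cyclic nucleotide-gated (CNG) channel report intracellular cAMP via membrane-potential dye fluorescence (ex 535/em 590 nm). Endogenous PDE-IV was targeted. Compounds were tested at up to 22.9 uM final; RO 20-1724 100 uM served as control.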

[10] = molecular target: Cytochrome P450 3A4 (Homo sapiens) (UniProt P08684); assay: qHTS Assay for Activators of Cytochrome P450 3A4 (AID 885); conditions: recombinant CYP3A4, Luciferin-PPXE luminescence, 60 min; series mostly up to 57.1 µM; further: nearly all actives have a fitted effect of over 65% in size
Summary of the method: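 Using 20nM recombinant human CYP3A4 in potassium phosphate (200mM), substrate Luciferin-PPXE at 25uM, luminescent luciferin detection followed a 60-min RT NADPH reaction; data scaled to 57 uM ketoconazole.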

[11] = molecular target: Dual specificity protein kinase CLK4 (Homo sapiens) (UniProt Q9HAZ1); assay: qHTS Assay for Inhibitors of CDC-like Kinase 4 (Kinase-Glo Assay) (AID 1770); conditions: recombinant Clk4, Kinase-Glo ATP depletion luminescence; series mostly up to 66.7 µM; further: nearly all actives have a fitted effect of over 65% in size; further: potency means the concentration at half of the fitted maximal effect
Summary of the method: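 Recombinant human Clk4 (25 nM) phosphorylated RS repeat peptide (100 uM) with 1 uM ATP in Tris pH 7.5/MgCl2/EGTA/DTT/Triton buffer for 4.5 h at room temperature. Residual ATP was quantified by Kinase-Glo luciferase luminescence.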

[12] = molecular target: Dual specificity protein kinase CLK4 (Homo sapiens) (UniProt Q9HAZ1); assay: qHTS Assay for Inhibitors of CDC-like Kinase 4 (ADP-Glo Assay) (AID 1771); conditions: recombinant CLK4, ADP-Glo luminescence; series mostly up to 80 µM; further: nearly all actives have a fitted effect of over 70% in size; further: potency means the concentration at half of the fitted maximal effect
Summary of the method: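 ADP production was read by ADP-Glo luminescence after residual ATP depletion, following 1 h room-temperature reaction of 25 nM Clk4, 1 uM ATP and 100 uM RS peptide with MgCl2, EGTA, DTT and Triton X-100.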

[13] = molecular target: Dual specificity protein kinase CLK4 (Homo sapiens) (UniProt Q9HAZ1); assay: qHTS Assay for Inhibitors of CDC-like Kinase 4 (ADP-FP Assay) (AID 1795); conditions: Transcreener ADP fluorescence polarization; series mostly up to 50 µM; further: nearly all actives have a fitted effect of over 60% in size; further: potency means the concentration at half of the fitted maximal effect
Summary of the method: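 Recombinant human Clk4 (6.25 nM) phosphorylated RS repeat peptide (100 uM) with 1 uM ATP in Tris pH 7.5/MgCl2/EGTA/DTT/Triton buffer for one hour. ADP was quantified by Transcreener competitive fluorescence polarization against an ADP calibration curve.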

[14] = molecular target: Ubiquitin carboxyl-terminal hydrolase 1 (Homo sapiens) (UniProt O94782); assay: Inhibitors of USP1/UAF1: Pilot qHTS (AID 504865); conditions: purified USP1/UAF1, Ub-rhodamine cleavage fluorescence; series mostly up to 54.9 µM;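 further: rhodamine fluorescence freed from ubiquitin-rhodamine substrate followed over time; top concentration of the series differs between compounds; on the % scale 0 is the no-effect control and ±100 the full control effect; nearly all actives have a fitted effect of over 35% in size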
Summary of the method: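 USP1/UAF1 complex (1nM) preincubated with compound 15 min at room temperature, then Ub-Rho substrate (150nM final) added. Fluorescence read kinetically at 480/540 nm, 6 reads every 60 seconds. Buffer: 50mM HEPES pH 7.8, 0.5mM EDTA, 0.1 mg/ml BSA, 1mM TCEP, 0.01% Tween-20.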

[15] = Primary qHTS for small molecule stabilizers of the endoplasmic reticulum resident proteome: Secreted ER Calcium Modulated Protein (SERCaMP) assay (AID 1508630); conditions: SH-SY5Y GLuc-SERCaMP (Gaussia luciferase released on ER calcium loss) secretion, thapsigargin, luminescence; series mostly up to 38.4 µM; further: on the % scale 0 is the no-effect control and ±100 the full control effect
Summary of the method: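 The SH-SY5Y reporter protocol was run at 3 concentrations up to 38.3 uM (primary) or 11 concentrations (follow-up): 16 h compound, 100 nM thapsigargin for 4 h, then extracellular luciferase luminescence.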

Cytochrome P450 3A4 (Homo sapiens), sequence (P08684 whole entry, looked up): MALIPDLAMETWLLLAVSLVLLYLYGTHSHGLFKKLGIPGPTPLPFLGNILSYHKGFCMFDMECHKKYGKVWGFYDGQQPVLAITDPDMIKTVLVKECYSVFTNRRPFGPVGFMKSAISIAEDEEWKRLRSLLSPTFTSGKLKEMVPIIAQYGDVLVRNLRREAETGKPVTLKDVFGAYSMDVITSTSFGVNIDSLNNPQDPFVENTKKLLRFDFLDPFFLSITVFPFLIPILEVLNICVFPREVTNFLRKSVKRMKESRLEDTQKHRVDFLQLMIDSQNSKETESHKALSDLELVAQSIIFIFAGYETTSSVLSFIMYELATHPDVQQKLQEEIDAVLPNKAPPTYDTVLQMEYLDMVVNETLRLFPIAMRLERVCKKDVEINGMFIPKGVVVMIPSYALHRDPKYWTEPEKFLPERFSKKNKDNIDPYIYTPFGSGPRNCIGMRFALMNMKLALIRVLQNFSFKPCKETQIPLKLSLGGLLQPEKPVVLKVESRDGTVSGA
Ubiquitin carboxyl-terminal hydrolase 1 (Homo sapiens), sequence (O94782 whole entry, looked up): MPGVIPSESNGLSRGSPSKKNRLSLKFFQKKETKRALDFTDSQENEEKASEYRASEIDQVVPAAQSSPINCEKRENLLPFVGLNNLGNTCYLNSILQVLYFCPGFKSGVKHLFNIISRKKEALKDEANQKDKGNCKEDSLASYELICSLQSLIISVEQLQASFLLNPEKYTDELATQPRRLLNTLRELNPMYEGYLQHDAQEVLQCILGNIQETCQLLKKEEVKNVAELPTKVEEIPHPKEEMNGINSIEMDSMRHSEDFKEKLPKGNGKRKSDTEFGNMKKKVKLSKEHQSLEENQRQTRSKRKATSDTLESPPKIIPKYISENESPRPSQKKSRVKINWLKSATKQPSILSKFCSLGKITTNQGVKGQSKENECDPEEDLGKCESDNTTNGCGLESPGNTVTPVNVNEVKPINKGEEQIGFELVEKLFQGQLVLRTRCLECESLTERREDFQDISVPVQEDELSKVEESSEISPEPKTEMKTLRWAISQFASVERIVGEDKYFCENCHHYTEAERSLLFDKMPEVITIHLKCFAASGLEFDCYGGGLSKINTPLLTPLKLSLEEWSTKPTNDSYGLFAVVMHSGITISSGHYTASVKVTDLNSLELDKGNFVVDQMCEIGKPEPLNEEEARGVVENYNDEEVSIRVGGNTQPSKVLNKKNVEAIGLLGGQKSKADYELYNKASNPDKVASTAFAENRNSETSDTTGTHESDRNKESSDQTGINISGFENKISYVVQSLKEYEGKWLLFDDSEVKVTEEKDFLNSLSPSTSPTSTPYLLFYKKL
Cytochrome P450 1A2 (Homo sapiens), sequence (P05177 whole entry, looked up): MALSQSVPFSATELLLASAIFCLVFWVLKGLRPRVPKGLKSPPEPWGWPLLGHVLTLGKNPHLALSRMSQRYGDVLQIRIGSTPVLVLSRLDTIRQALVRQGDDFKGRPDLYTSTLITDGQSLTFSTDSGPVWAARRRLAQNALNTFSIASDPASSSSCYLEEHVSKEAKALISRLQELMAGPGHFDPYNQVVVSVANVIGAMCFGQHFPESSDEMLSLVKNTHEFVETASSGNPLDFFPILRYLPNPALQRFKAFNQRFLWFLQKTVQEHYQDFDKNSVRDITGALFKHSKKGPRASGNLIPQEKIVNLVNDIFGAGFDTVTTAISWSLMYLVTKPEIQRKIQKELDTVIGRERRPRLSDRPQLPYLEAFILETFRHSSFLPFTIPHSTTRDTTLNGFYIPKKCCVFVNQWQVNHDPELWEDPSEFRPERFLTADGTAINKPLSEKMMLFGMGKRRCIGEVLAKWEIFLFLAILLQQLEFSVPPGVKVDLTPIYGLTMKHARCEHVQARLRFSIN
Glucocorticoid receptor (Homo sapiens), sequence (P04150 whole entry, looked up, the tested form may be a part): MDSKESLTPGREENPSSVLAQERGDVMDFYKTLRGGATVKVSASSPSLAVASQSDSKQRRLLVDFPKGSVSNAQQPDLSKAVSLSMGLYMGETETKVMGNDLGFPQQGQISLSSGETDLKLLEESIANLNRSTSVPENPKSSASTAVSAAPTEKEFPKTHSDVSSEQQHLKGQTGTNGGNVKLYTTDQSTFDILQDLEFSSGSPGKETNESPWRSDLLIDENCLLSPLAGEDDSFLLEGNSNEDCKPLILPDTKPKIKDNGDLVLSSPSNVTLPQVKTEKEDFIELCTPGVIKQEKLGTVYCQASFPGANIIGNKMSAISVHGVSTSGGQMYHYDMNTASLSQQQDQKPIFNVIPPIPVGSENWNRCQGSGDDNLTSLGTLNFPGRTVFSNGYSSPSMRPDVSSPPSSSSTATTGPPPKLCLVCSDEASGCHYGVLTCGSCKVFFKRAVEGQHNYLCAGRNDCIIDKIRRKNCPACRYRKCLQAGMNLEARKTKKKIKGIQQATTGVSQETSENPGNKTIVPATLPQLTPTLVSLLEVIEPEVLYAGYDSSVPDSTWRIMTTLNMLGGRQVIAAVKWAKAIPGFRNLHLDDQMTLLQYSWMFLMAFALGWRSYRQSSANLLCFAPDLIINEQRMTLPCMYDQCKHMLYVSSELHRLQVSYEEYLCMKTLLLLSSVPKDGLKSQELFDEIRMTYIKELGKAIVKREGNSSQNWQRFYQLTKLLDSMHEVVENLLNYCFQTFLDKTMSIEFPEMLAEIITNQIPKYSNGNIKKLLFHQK
Dual specificity protein kinase CLK4 (Homo sapiens), sequence (Q9HAZ1 whole entry, looked up): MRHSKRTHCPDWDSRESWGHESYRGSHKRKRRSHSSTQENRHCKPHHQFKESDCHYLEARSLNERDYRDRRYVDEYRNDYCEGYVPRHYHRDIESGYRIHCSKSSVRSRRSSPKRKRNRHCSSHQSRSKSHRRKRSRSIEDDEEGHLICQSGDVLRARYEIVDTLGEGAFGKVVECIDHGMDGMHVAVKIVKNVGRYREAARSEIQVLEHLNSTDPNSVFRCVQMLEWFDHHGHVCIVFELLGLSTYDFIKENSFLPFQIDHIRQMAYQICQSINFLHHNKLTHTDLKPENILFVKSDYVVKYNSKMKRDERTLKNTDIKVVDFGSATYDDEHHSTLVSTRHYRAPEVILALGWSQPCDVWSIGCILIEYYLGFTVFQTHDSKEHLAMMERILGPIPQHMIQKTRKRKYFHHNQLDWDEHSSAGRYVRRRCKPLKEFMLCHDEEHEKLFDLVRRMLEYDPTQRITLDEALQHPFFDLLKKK
3',5'-cyclic-AMP phosphodiesterase 4B (Homo sapiens), sequence (Q07343 whole entry, looked up): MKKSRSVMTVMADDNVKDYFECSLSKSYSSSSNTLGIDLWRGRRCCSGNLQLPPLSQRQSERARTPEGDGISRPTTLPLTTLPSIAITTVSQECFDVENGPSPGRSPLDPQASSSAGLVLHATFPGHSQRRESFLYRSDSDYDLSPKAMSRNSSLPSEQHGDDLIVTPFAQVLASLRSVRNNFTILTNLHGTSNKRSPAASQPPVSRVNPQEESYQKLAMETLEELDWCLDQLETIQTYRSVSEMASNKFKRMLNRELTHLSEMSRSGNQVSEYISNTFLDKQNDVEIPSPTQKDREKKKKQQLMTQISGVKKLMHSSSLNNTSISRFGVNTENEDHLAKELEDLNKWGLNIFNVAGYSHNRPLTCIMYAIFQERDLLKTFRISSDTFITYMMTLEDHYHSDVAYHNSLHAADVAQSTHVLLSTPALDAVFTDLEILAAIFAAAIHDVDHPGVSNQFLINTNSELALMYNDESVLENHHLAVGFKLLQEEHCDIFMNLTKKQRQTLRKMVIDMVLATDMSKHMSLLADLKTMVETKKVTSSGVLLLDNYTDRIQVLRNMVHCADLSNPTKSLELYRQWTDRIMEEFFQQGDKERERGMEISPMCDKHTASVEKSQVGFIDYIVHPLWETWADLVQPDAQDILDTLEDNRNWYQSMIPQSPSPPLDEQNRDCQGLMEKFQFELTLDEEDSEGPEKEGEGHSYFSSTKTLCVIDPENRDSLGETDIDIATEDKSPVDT
Lysosomal acid glucosylceramidase (Homo sapiens), sequence (P04062 whole entry, looked up): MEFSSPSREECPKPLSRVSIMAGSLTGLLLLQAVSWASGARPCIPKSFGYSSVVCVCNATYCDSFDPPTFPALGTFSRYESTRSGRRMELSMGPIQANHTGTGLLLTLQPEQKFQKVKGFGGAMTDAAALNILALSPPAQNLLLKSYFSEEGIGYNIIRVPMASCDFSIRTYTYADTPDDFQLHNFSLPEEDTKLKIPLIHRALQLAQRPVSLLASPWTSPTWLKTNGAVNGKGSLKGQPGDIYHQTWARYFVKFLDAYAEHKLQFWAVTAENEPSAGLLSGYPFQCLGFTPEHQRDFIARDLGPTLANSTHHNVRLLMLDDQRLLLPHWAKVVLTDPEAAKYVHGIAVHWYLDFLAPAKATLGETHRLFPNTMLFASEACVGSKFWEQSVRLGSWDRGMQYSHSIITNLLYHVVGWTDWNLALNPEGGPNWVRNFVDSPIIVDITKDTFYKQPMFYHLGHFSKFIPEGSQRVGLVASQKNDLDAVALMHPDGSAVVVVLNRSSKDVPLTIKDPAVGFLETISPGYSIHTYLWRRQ

COCCn1c(=O)c(-c2cccc(C#N)c2)nc2cnc(Oc3ccc(OC)cc3)nc21
active: Potency [3] 12.6 µM
inactive: Potency [1] > 11.4 µM | activity change, negative = inhibition [2] -21.9% | activity change, negative = inhibition [4] 7% | activity, negative = inhibition [5] -15% | Potency [6] > 9.22 µM | Potency [7] > 46 µM | Potency [8] | Potency [9] | Potency [10] | Potency [11] | Potency [12] | Potency [13] | Potency [14] | outcome [15]

COc1ccc(-n2c(=O)c(-c3ccccc3)nc3cncnc32)cc1
inactive: Potency [1] > 11.4 µM | activity change, negative = inhibition [2] -26.7% | activity change, negative = inhibition [4] 8.64% | activity, negative = inhibition [5] -9.27% | Potency [6] > 9.22 µM | Potency [7] > 46 µM | Potency [8] | Potency [9] | Potency [10] | Potency [11] | Potency [12] | Potency [13] | Potency [14] | outcome [15]
active: Potency [3] 3.98 µM

COc1ccc(-n2c(=O)c(-c3ccc(F)cc3)nc3cncnc32)cc1
inactive: Potency [1] > 11.4 µM | activity change, negative = inhibition [2] 7.36% | Potency [3] | activity change, negative = inhibition [4] -20% | activity, negative = inhibition [5] 6.09% | Potency [6] > 9.22 µM | Potency [7] > 46 µM | Potency [8] | Potency [9] | Potency [11] | Potency [12] | Potency [13] | Potency [14] | outcome [15]

COc1ccc(-n2c(=O)c(C)nc3cnc(N4CCOCC4)nc32)cc1
active: Potency [3] 12.6 µM
inactive: Potency [1] > 11.4 µM | activity change, negative = inhibition [2] -10.2% | activity change, negative = inhibition [4] 3.24% | activity, negative = inhibition [5] -6.68% | Potency [6] > 9.22 µM | Potency [7] > 46 µM | Potency [8] | Potency [9] | Potency [10] | Potency [11] | Potency [12] | Potency [13] | Potency [14] | outcome [15]

COc1ncc2nc(-c3ccc(F)cc3)c(=O)n(CCc3ccccc3)c2n1
active: Potency [3] 0.398 µM
inactive: Potency [1] > 11.4 µM | activity change, negative = inhibition [2] -6.05% | activity change, negative = inhibition [4] -8.98% | activity, negative = inhibition [5] -5.82% | Potency [6] > 9.22 µM | Potency [7] > 46 µM | Potency [8] | Potency [9] | Potency [11] | Potency [12] | Potency [13] | Potency [14] | outcome [15]

c1cncc(-c2ccc3ncnc(NC4CCNCC4)c3c2)c1
active: Potency [3] 12.6 µM | Potency [11] 14.1 µM | Potency [12] 15.8 µM | Potency [13] 12.6 µM
inactive: Potency [1] > 11.4 µM | activity change, negative = inhibition [2] 5.15% | activity change, negative = inhibition [4] 13.2% | activity, negative = inhibition [5] 3.6% | Potency [6] > 46 µM | Potency [7] > 46 µM | Potency [8] | Potency [9] | Potency [10] | Potency [14] | outcome [15]

COCCNc1ccnc(-c2ccccc2C)n1
active: Potency [3] 12.6 µM
inactive: Potency [1] > 11.4 µM | activity change, negative = inhibition [2] -9.97% | activity change, negative = inhibition [4] 3.48% | activity, negative = inhibition [5] 15.6% | Potency [6] > 46 µM | Potency [7] > 46 µM | Potency [8] | Potency [9] | Potency [11] | Potency [12] | Potency [13] | Potency [14] | outcome [15]

Cc1noc(C)c1-c1nccc(N(C)Cc2ccco2)n1
inactive: Potency [1] > 11.4 µM | activity change, negative = inhibition [2] 6.47% | activity change, negative = inhibition [4] -3.01% | activity, negative = inhibition [5] 3.88% | Potency [6] > 46 µM | Potency [7] > 46 µM | Potency [8] | Potency [9] | Potency [11] | Potency [12] | Potency [13] | Potency [14] | outcome [15]
active: Potency [3] 2 µM

CCNc1ncc2nc(-c3cn(C)c4ccccc34)c(=O)n(Cc3cccs3)c2n1
active: Potency [3] 6.31 µM
inactive: Potency [1] > 11.4 µM | activity change, negative = inhibition [2] -13.1% | activity change, negative = inhibition [4] 8.06% | activity, negative = inhibition [5] 23.5% | Potency [6] > 9.22 µM | Potency [7] > 46 µM | Potency [8] | Potency [9] | Potency [11] | Potency [12] | Potency [13] | Potency [14] | outcome [15]

CCNc1ncc2nc(-c3ccccc3)c(=O)n(C)c2n1
inactive: Potency [1] > 11.4 µM | activity change, negative = inhibition [2] -13.4% | activity change, negative = inhibition [4] -7.59% | activity, negative = inhibition [5] -9.07% | Potency [6] > 9.22 µM | Potency [7] > 46 µM | Potency [8] | Potency [11] | Potency [12] | Potency [13] | Potency [14] | outcome [15]
active: Potency [3] 0.398 µM

O=c1c(-c2cc(F)cc(F)c2)nc2cncnc2n1C1CC1
active: Potency [3] 1.26 µM
inactive: Potency [1] > 11.4 µM | activity change, negative = inhibition [2] -12% | activity change, negative = inhibition [4] 2.52% | activity, negative = inhibition [5] -11.9% | Potency [6] > 9.22 µM | Potency [7] > 46 µM | Potency [8] | Potency [9] | Potency [10] | Potency [11] | Potency [12] | Potency [13] | Potency [14] | outcome [15]

COCCn1c(=O)c(-c2ccc(Cl)cc2)nc2cnc(N3CCOCC3)nc21
active: Potency [3] 1 µM
inactive: Potency [1] > 11.4 µM | activity change, negative = inhibition [2] 9.82% | activity change, negative = inhibition [4] 7.69% | activity, negative = inhibition [5] 9.52% | Potency [6] > 9.22 µM | Potency [7] > 46 µM | Potency [8] | Potency [9] | Potency [11] | Potency [12] | Potency [13] | Potency [14] | outcome [15]

CNc1nc(-c2cccnc2)nc2ccccc12
inactive: Potency [1] > 11.4 µM | activity change, negative = inhibition [2] 14.7% | activity change, negative = inhibition [4] 2.11% | activity, negative = inhibition [5] -3.74% | Potency [6] > 46 µM | Potency [7] > 46 µM | Potency [8] | Potency [9] | Potency [10] | Potency [14] | outcome [15]
active: Potency [3] 0.1 µM | Potency [11] 4.47 µM | Potency [12] 6.31 µM | Potency [13] 3.98 µM
